Usually inhibition stands for the change of the read-out against control, counted positive when it falls.

Among the data in PubChem BioAssay AID1850 (Southern Research Specialized Biocontainment Screening …, 2009) are inhibition values, retold here.

Among all 310,000 compounds or so, about 1,000 (0.32%) were called active. The rule behind the calls is not given here. Not all results are given here. Results with a measured potency or affinity are listed apart.

The nature of the assay: Inhibition of PhoP regulon, Salmonella typhi GFP reporter cells, confirmation, 4 h (AID 1850).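 Note: 0% = induced wells with vehicle and 100% = uninduced wells.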 Particulars: Salmonella Typhi PhoP-promoter GFP reporter, fluorescence, at 50 µM, hits give high values.
`CCOc1ccc(NC2=NCCCS2)cc1`: the inhibition was -2.96% (inactive).
The value for `CCc1ccc(NC2=NCCCS2)cc1` was 39.5% (inactive); that for `CCCCC(CC)COC(=O)c1ccccc1C(=O)OCC(CC)CCCC` (stereo not drawn) was -4.54% (inactive); that for `COC(=O)[C@@H](N)CCCN=C(N)N[N+](=O)[O-]` was -16.2% (inactive).
Consider `CCOc1ccc(OCCSc2nc(N)cc(=O)[nH]2)cc1`, for which the inhibition was 12.9% (inactive).
The value for `C=CCNC(=O)c1cc2cccc(OC)c2oc1=O` was -9.75% (inactive).
To `COCC(=O)NNS(=O)(=O)c1ccccc1[N+](=O)[O-]` belongs 0.41% (inactive).
To `COc1ccc(-c2noc(N3CCCC(C(=O)Nc4ccccc4F)C3)n2)cc1` (stereo not drawn) belongs 4.79% (inactive); to `S=C(NC1CC2CCC1C2)N1CCN(c2cccc(Cl)c2)CC1` (stereo not drawn), 15.8% (inactive); to `O=S(=O)(c1ccc(F)c(F)c1F)N1CCN(C(=S)NC2CC3CCC2C3)CC1` (stereo not drawn), 3.26% (inactive).
For `CC1CCCN(C(=S)NCc2ccccc2)C1` (stereo not drawn), the inhibition is -5.12% (inactive).
Consider `Cc1c(-n2cc(C(=O)O)c(=O)c3cc(F)c(N4CCCC(O)C4)c(F)c32)c(=O)n(-c2ccccc2)n1C` (stereo not drawn), for which the inhibition was 2.49% (inactive).
In the case of `CC1CCN(c2c(NCC3CCC(C(=O)NCc4ccccc4)CC3)c(=O)c2=O)CC1` (stereo not drawn), the inhibition was -9.12% (inactive).
With `Cc1ccccc1N1C(=O)c2sc3nc4c(c(=O)n3c2C1=O)CCC4`, the inhibition was 0.93% (inactive).
To `O=C(OCCN=C1NS(=O)(=O)c2ccccc21)c1ccco1` belongs 5.3% (inactive); to `O=C(c1cccc(S(=O)(=O)N2CCCC2)c1)N1CCN(c2ccccc2F)CC1`, -7.17% (inactive).
For `O=C(CSc1nc2[nH]ncc2c(=O)n1-c1ccc(Cl)c(Cl)c1)NCc1ccccc1Cl`, the inhibition is -3.93% (inactive).
On to `C/C(=N\NC(=O)c1cccnc1)c1ccccc1`, for which the inhibition is -2.72% (inactive).
To `CC(=O)Nc1ccc(S(=O)(=O)NCC2CCC(C(=O)NCCCN3CCCC3=O)CC2)cc1` (stereo not drawn) belongs -3.51% (inactive).
To `COc1ccc(S(=O)(=O)N2CCc3ccccc32)cc1C(=O)O` belongs 0.91% (inactive).
For `O=C(NCc1cccnc1)c1cc(Sc2ccc(F)cc2F)nc2ccccc12`, the inhibition is -9.05% (inactive).
The value for `COc1ccc(CC(=O)NNC(=S)NC(=O)c2cccnc2)cc1` was 9.02% (inactive); that for `Cc1n[nH]c(C)c1CCNC(=O)C1CCC(=O)N(CCc2cccc(F)c2)C1` (stereo not drawn) was -2.89% (inactive); that for `CCn1cc(C(=O)O)c(=O)c2cnc(N3CCN(C(=S)Nc4ccc(F)cc4)CC3)nc21` was -5.98% (inactive).
As to `COC(=O)CC1C(=O)NCCN1C(=S)Nc1ccc(F)cc1` (stereo not drawn), the inhibition is 4.44% (inactive).
With `COC(=O)C(C)NC(=S)N1CC2C[C@@H](C1)Cn1c2cccc1=O` (stereo partly drawn), the inhibition is 3.1% (inactive).
To `COC(=O)C1=C(N)Oc2cc(N(C)C)ccc2C1c1ccccc1OC` (stereo not drawn) belongs -7.55% (inactive).
The value for `Cc1ccc(CNC(=O)CSCc2ccccc2F)cc1` was 3.95% (inactive); that for `Cc1ccccc1N1CC(C(=O)NC2CCCC2)CC1=O` (stereo not drawn) was -18.4% (inactive); that for `CCCNC(=O)COc1coc(CN2CCN(c3cccc(Cl)c3)CC2)cc1=O` was 9.58% (inactive).
The value for `Cc1c(NC(=O)c2nn3c(c2Br)NC(c2ccccc2)CC3C(F)(F)F)c(=O)n(-c2ccccc2)n1C` (stereo not drawn) was -3.46% (inactive); that for `c1cc2ccc3ccc(CN4CCOCC4)c4ccc(c1)c2c34` was -8.34% (inactive); that for `OC1CCCN(Cc2cccc3ccccc23)C1` (stereo not drawn) was -1.87% (inactive).
Turning to `Cc1nnc(NC(=O)CCSc2ccc(Cl)cc2)s1`, the inhibition is -3% (inactive).
To `COCCCN1CCN(C2Cc3ccccc3Sc3ccc(Cl)cc32)CC1` (stereo not drawn) belongs 1.9% (inactive).
The value for `COc1ccc2c(c1)CC(N1CCN(C)CC1)c1cc(OC)ccc1S2` (stereo not drawn) was 21.4% (inactive).
To `CC(C)c1ccc2c(c1)C(N1CCN(C)CC1)Cc1cccnc1S2` (stereo not drawn) belongs 15.7% (inactive).
Regarding `CSc1ccc2c(c1)C(N1CCN(C)CC1)Cc1ccccc1S2` (stereo not drawn), the inhibition was 12.9% (inactive).
Consider `CN1CCN(CCOC2Cc3ccccc3Sc3ccc(Cl)cc32)CC1` (stereo not drawn), for which the inhibition is -19.4% (inactive).
To `Fc1ccc2c(c1)Sc1ccc(Cl)cc1CC2N1CCN(CCC2OCCO2)CC1` (stereo not drawn) belongs 12.3% (inactive).
As for `Cc1cc(C)c(C(=O)/C=C/c2cccc3ccccc23)c(=O)[nH]1`, the inhibition was -11.9% (inactive).
To `CCn1c(=O)cc(SCC(=O)N2CCOCC2)c2ccccc21` belongs 0.81% (inactive); to `Cc1cccc(OCCc2c(C)[nH]c(=S)[nH]c2=O)c1`, -1.55% (inactive).
The value for `NC(=O)CSc1nnc(Cn2c(=O)sc3ccccc32)n1CCc1ccccc1` was 1.95% (inactive); that for `COc1cccc(NC(=O)CCCCCN2C(=O)[C@@H]3Cc4ccccc4CN3C2=O)c1` was 6.78% (inactive); that for `CCN1C(=O)CSC1=Nc1ccc(OC)cc1` was -7.25% (inactive).
For the compound `COc1cc(OC)c(OC)cc1CNCCNC(=O)c1nonc1N`, the inhibition is 6.25% (inactive).
The value for `CN1CCN(C2Cc3ccc(F)cc3Sc3cc(F)c(Cl)cc32)CC1` (stereo not drawn) was 8.23% (inactive).
To `CCOC(=O)c1cccnc1NC(=O)c1ccccc1` belongs -7.33% (inactive).
Turning to `COc1ccccc1C(=O)NC(C(=O)NCCc1nc2ccccc2[nH]1)=C(C)C`, the inhibition was -1.36% (inactive).
The value for `CC(C)OCCCNc1ncnc2c1[nH]c1ccccc12` was 11.2% (inactive).
The value for `CCN(CC)CCCNc1ncnc2ccccc12` was 0.53% (inactive); that for `CCOCCCNc1ncnc2c1[nH]c1ccccc12` was 0.37% (inactive).
As to `COCCNc1ncnc2c1[nH]c1ccccc12`, the inhibition was 8.5% (inactive).
To `COc1ccc(CNc2ncnc3c2[nH]c2cc(OC)c(OC)cc23)cc1` belongs 3.65% (inactive).
The value for `OCCCNc1ncnc2c1[nH]c1ccccc12` was 2.26% (inactive).
The value for `O=c1c2[nH]c3ccccc3c2ncn1CCC1=CCCCC1` was -7.17% (inactive); that for `OCCCCCNc1ncnc2ccccc12` was 2.05% (inactive).
Turning to `COc1cc([N+](=O)[O-])cc(/C=N/NC(=O)c2cc(-c3ccccc3)nc3ccccc23)c1O`, the inhibition was -2.11% (inactive).
To `O=C(CCC(=O)c1ccc(F)cc1)NC1CCCN(Cc2ccccc2F)C1` (stereo not drawn) belongs -3.89% (inactive); to `O=C(c1cc(Br)ccc1Cl)N1CCCC1`, 6% (inactive).
To `Cc1ccc(NS(=O)(=O)c2ccc(C(=O)NCC(c3ccco3)N(C)C)cc2)cc1` (stereo not drawn) belongs -2.21% (inactive); to `CCOC(=O)C1=C(O)c2ccccc2C(=O)/C1=C\c1ccc(CC)cc1`, -9.78% (inactive).
To `CCCc1ccc(/C=C2\C(=O)c3ccccc3C(O)=C2C(=O)OCC)cc1` belongs -2.52% (inactive); to `Nc1ccc(C(=O)Oc2ccc([N+](=O)[O-])cc2)c(O)c1`, -25% (inactive).
In the case of `N#CCC(=O)Nc1ccc(C(=O)OCC(=O)Nc2ccccc2Sc2ccccc2)cc1`, the inhibition was -5.37% (inactive).
The value for `Cc1ccccc1OCC(O)CN1CCN(c2ccc(Cl)cc2)CC1` (stereo not drawn) was 6.16% (inactive); that for `CNNC(=S)Nc1cccc(C(F)(F)F)c1` was 6.82% (inactive); that for `O=C(CC1SC2=NCCN2C1=O)Nc1ccc(Cl)cc1` (stereo not drawn) was -0.31% (inactive).
The value for `Nc1ccc2c(c1)N1CCN=C1S2` was -12.9% (inactive); that for `Cc1ccc(O)c(-c2cc(C(F)(F)C(F)F)[nH]n2)c1` was -3.16% (inactive).
On to `FC(F)C(F)(F)c1cc(-c2ccccc2)n[nH]1`, for which the inhibition is 5.29% (inactive).
To `O=c1nc(-c2ccccc2)n(-c2ccc(Cl)cc2)[nH]1` belongs -11% (inactive); to `Cc1ccc(OCCC(=O)Nc2ccc(S(=O)(=O)Nc3cc(C)nc(C)n3)cc2)cc1`, -3.66% (inactive); to `Cc1ccc(C(=O)N/N=C/c2ccc([N+](=O)[O-])s2)cc1`, -14.9% (inactive).
In the case of `Cc1cc(C(=O)N/N=C/c2ccc([N+](=O)[O-])s2)n[nH]1`, the inhibition is 21.5% (inactive).
To `COC(=O)N/N=C/c1ccc([N+](=O)[O-])s1` belongs -3.8% (inactive).
To `O=C(N/N=C/c1ccc([N+](=O)[O-])s1)c1ccncc1` belongs -1.03% (inactive); to `Cn1c(SCC(=O)N/N=C/c2ccc([N+](=O)[O-])s2)nnc1-c1ccccc1`, 17.5% (inactive).
The value for `Cn1c(SCC(=O)N/N=C/c2cc([N+](=O)[O-])ccc2O)nnc1-c1ccccc1` was 2.1% (inactive); that for `O=C(N/N=C\c1ccc([N+](=O)[O-])s1)c1cncc(Br)c1` was -10.5% (inactive).
Take `Cc1ccc(C(=O)N/N=C\c2cccs2)cn1`: the inhibition was -3.85% (inactive).
For `O=C(Nc1ccc2c(c1)CCC2)c1ccc(Cl)nc1`, the inhibition was 8.38% (inactive).
The value for `COC/C=C/C1=CC2=CC(=O)C(C)(OC(=O)c3cnc4ccccc4n3)C(=O)C2=CN1c1cccc(C#N)c1` (stereo not drawn) was 0.42% (inactive); that for `O=C(CSc1nccc(=O)[nH]1)N1CCOCC1` was -10% (inactive).
The value for `CN(CCCCN1CCOCC1)Cc1nc(-c2ccc3c(c2)OCO3)no1` was -10.5% (inactive); that for `CCn1cc(C(=O)c2cccs2)c2ccccc21` was -0.847% (inactive); that for `O=C(CSc1nnc(SCc2ccccc2)s1)N/N=C/C=C/c1ccccc1[N+](=O)[O-]` was 8.59% (inactive).
With `CCn1cc(C(=O)N2CCN(c3ccccc3F)CC2)c(=O)c2ccc(C)nc21`, the inhibition is -6.12% (inactive).
To `c1ccc(-c2cc(-c3ccncc3)nc3ccc4ccccc4c23)cc1` belongs -9.12% (inactive); to `Cc1ccc2nc(/C(C#N)=C/c3ccc(-c4cccc([N+](=O)[O-])c4)o3)[nH]c2c1`, -10.4% (inactive); to `N#C/C(=C\c1ccc([N+](=O)[O-])o1)c1nc2ccccc2[nH]1`, 7.25% (inactive).
To `COC(=O)c1[nH]c2cc(OC)ccc2c1NC(=O)c1ccc2c(c1)OCO2` belongs -8.72% (inactive); to `O=C(Nc1cccnc1)c1ccc(Br)s1`, 12.6% (inactive).
As to `COc1ccc(NC(=O)c2cccs2)cn1`, the inhibition is 2.51% (inactive).
Turning to `CCc1sc(C(=O)Nc2cccnc2)cc1Br`, the inhibition is -8.13% (inactive).
To `CCc1cc(C(=O)Nc2ccc(OC)nc2)sc1C` belongs 4.89% (inactive); to `O=S(=O)(c1ccc(-c2csc(-c3cccnc3)n2)cc1)N1CCCC1`, 0% (inactive).
